Reference: PubChem BioAssay AID434970 (Sanford-Burnham Center for Chemical Genomics, 2010)
The whole screen tested about 11,000 compounds, of which about 310 (2.8%) were called active. No stated cut-off is given here; in the data, active means activity change below about -85%; inactive means the rest. The sample as a whole holds a higher share of actives than the screen did.

What follows are compounds tested on intestinal alkaline phosphatase [Mus musculus] (assay: mouse intestinal phosphatase enzyme activation – biochemical, luminescence, single concentration, confirmation (AID 434970)). Conditions: purified mouse IAP, CDP-Star luminescence, 30 min, at 10 µM; activation factor: measured here: IAP activation factor, stronger effect = higher value; activity change, negative = activation: stronger effect = lower value.
`Cc1ccccc1NC(=S)NC(NC(=O)c1ccccc1C)C(Cl)(Cl)Cl` (stereo not drawn) was tested, and the activation factor was 2.07 and the activity change, negative = activation was -107% (active).
With `CCC(C)OC(=O)C1=C(C)NC2=C(C(=O)C(C(=O)OC)C(C)C2)C1c1ccc(N(C)C)cc1` (stereo not drawn) the activation factor was 1.06 and the activity change, negative = activation was -6.35% (inactive).
In the case of `CCNC(=O)COc1cc(C)c(Cl)c(C)c1`, the activation factor is reported as 1 and the activity change, negative = activation is reported as -0.4% (inactive).
For `Cc1cccc(NC(=S)NCCN(C2CCCCC2)C2CCCC2)c1`, the activation factor was 1.23 and the activity change, negative = activation was -23.1% (inactive).
In the case of `CCOC(=O)C1=C(C)OC(N)=C(C#N)C1c1cc2cc(C)ccc2nc1N1CCCCC1` (stereo not drawn), the activation factor is reported as 1.02 and the activity change, negative = activation is reported as -1.65% (inactive).
For `O=C(NCc1ccccc1)NC1CC2CCC(C1)N2Cc1ccco1` (stereo not drawn), the activation factor was 1.08 and the activity change, negative = activation was -7.85% (inactive).
`Cc1ccc2[nH]c(=O)c(C(c3nnnn3CC3CCCO3)N3CCCc4ccccc43)cc2c1` (stereo not drawn) was tested, and the activation factor was 0.398 and the activity change, negative = activation was 60.2% (inactive).
In the case of `CC(O)[C@H](NC(=O)C1(c2ccccc2)CCN(C(=O)OC(C)(C)C)CC1)C(=O)O` (stereo partly drawn), the activation factor is reported as 1.15 and the activity change, negative = activation is reported as -15.3% (inactive).
With `COc1ccc(-c2noc(CCC(=O)N3CCN(c4ccc(C(F)(F)F)cc4)CC3)n2)cc1` the activation factor was 1.05 and the activity change, negative = activation was -4.65% (inactive).
With `O=C(c1ccco1)N1CCN(C(=O)C2CCN(S(=O)(=O)c3cnc[nH]3)CC2)CC1` the activation factor was 0.909 and the activity change, negative = activation was 9.15% (inactive).
With `Cc1c(CN2CCC(C(=O)Nc3cccc(-c4cccc(Cl)c4)c3)CC2)cnn1C` the activation factor was 4.12 and the activity change, negative = activation was -312% (active).
In the case of `C[C@H](CO)N1C[C@H](C)[C@@H](CN(C)S(=O)(=O)c2cccs2)Oc2ccc(NC(=O)NC3CCCCC3)cc2C1=O`, the activation factor is reported as 2.6 and the activity change, negative = activation is reported as -160% (active).
With `S=C(NCCc1ccc(Cl)cc1)Nc1ccc(Cl)cc1Cl` the activation factor was 1.36 and the activity change, negative = activation was -36.1% (inactive).
For `CC[C@]12c3[nH]c4ccc(OC)cc4c3CCN1C(=O)C(CC(=O)NCc1cccc(C(F)(F)F)c1)C[C@@H]2C(=O)N1CCN(C(=O)c2ccco2)CC1` (stereo partly drawn), the activation factor was 0.989 and the activity change, negative = activation was 1.05% (inactive).
With `C=C(C)Cn1c(=O)c2c(nc3n2CCN3c2cccc(Cl)c2C)n(C)c1=O` the activation factor was 0.924 and the activity change, negative = activation was 7.6% (inactive).
For `COc1cccc(NC(=O)Nc2ccc3c(c2)N(C)C(=O)CS3)c1`, the activation factor was 0.986 and the activity change, negative = activation was 1.5% (inactive).
With `CC(C)(C)OC(=O)CC[C@@H](C(=O)NCCCCCCCCCCC(=O)N1CCN(C(=O)OC(C)(C)C)CC1)n1cc(CCCCCNC(=O)OC(C)(C)C)nn1` the activation factor was 1.51 and the activity change, negative = activation was -51% (inactive).
`COC(=O)c1sccc1NC(=O)C12CC3CC(CC(C3)C1)C2` was tested, and the activation factor was 1.03 and the activity change, negative = activation was -2.7% (inactive).
In the case of `S=C(Nc1cc(Cl)cc(Cl)c1)NC1CCN(Cc2ccccc2)CC1`, the activation factor is reported as 1.54 and the activity change, negative = activation is reported as -53.5% (inactive).
For `C/C(=N\OCC(=O)N/N=C/c1ccccc1O)c1cccs1`, the activation factor was 1.01 and the activity change, negative = activation was -1.25% (inactive).
In the case of `COc1ccc(NC(=O)Nc2ccc3c(c2)C(=O)N([C@H](C)CO)C[C@H](C)[C@@H](CN(C)C(=O)Nc2ccc(OC)cc2)O3)cc1`, the activation factor is reported as 1.6 and the activity change, negative = activation is reported as -60% (inactive).
`CN1C(=O)CSc2ccc(NC(=O)NCCC3=CCCCC3)cc21` was tested, and the activation factor was 2.22 and the activity change, negative = activation was -122% (active).
In the case of `CC(NC(=O)Nc1ccc(Cl)c(Cl)c1)C(c1ccccc1)N1CCOCC1` (stereo not drawn), the activation factor is reported as 3.21 and the activity change, negative = activation is reported as -221% (active).
`CCCCN1CC[C@@H]2C=CC[C@H](C(=O)OC)[C@@H]2C1=O` was tested, and the activation factor was 0.952 and the activity change, negative = activation was 4.85% (inactive).
`C#CCOCCOCCOCCNc1nc(N2CCN(C(=O)CCCCCCCCCCNC(=O)Cn3cc(CCCCCN)nn3)CC2)nc(N2CCN(C(=O)CCCCCCCCCCNC(=O)Cn3cc(C[C@@H](C)O)nn3)CC2)n1` was tested, and the activation factor was 2.22 and the activity change, negative = activation was -122% (active).
For `COc1ccccc1-c1nnc(SCCN2CCOCC2)n1-c1ccc(C)cc1`, the activation factor was 0.947 and the activity change, negative = activation was 5.3% (inactive).
`O=C(CCCOc1ccccc1)Nc1nncs1` was tested, and the activation factor was 1.02 and the activity change, negative = activation was -1.6% (inactive).
`COc1cc2c3c(c1)C1(C(=O)N3C(C)(C)C=C2C)C(C#N)=C(N)Oc2cc(O)ccc21` (stereo not drawn) was tested, and the activation factor was 1 and the activity change, negative = activation was -0.3% (inactive).
With `O=C(NOCc1ccccc1)c1ccccc1` the activation factor was 0.948 and the activity change, negative = activation was 5.2% (inactive).
`O=C(Cn1cc(C(=O)C2CC2)c2ccccc21)NCC1CCCO1` (stereo not drawn) was tested, and the activation factor was 0.944 and the activity change, negative = activation was 5.6% (inactive).
For `Cc1ccc(N2C(=O)/C(=C/c3ccco3)SC2=S)cc1`, the activation factor was 0.396 and the activity change, negative = activation was 60.5% (inactive).
`Cc1cc2c(ncn2C)c(NS(=O)(=O)c2cc(Cl)ccc2Cl)c1C` was tested, and the activation factor was 0.946 and the activity change, negative = activation was 5.45% (inactive).
In the case of `Cc1ccc(NCc2nnc(SCC(=O)N3CCCc4ccccc43)o2)c(C)c1`, the activation factor is reported as 1.02 and the activity change, negative = activation is reported as -2.3% (inactive).
`CCOC(=O)C1CCN(CCC(=O)Nc2ccccc2Cl)CC1` was tested, and the activation factor was 0.996 and the activity change, negative = activation was 0.35% (inactive).
With `CCCn1ncc(CN2CCC(C(=O)Nc3cccc(-c4cccc(F)c4)c3)CC2)c1C` the activation factor was 5.28 and the activity change, negative = activation was -428% (active).
With `COC(=O)c1ccc(NC(=S)NC2CC3CCC2C3)cc1` (stereo not drawn) the activation factor was 1.56 and the activity change, negative = activation was -56% (inactive).
In the case of `Cc1ccc(NC(=S)NC2CCSc3ccccc32)cc1C` (stereo not drawn), the activation factor is reported as 2.71 and the activity change, negative = activation is reported as -172% (active).
In the case of `Cc1ccc(NC(=O)C2CC(=O)NC(N3CCc4ccccc43)=N2)cc1` (stereo not drawn), the activation factor is reported as 0.947 and the activity change, negative = activation is reported as 5.35% (inactive).
For `CC(=O)c1ccc(NC(=O)N2CCN(c3cccc(Cl)c3)CC2)cc1`, the activation factor was 1.08 and the activity change, negative = activation was -7.6% (inactive).
